Sampled rows, rich in hits. Any-hit rate of the full collection: about 19%.
TDP1 cell noCPT: qHTS for Inhibitors of human tyrosyl-DNA phosphodiesterase 1 (TDP1): qHTS in cells in absence of CPT; DT40 Tdp1-/- hTDP1 cells, no CPT, ATP luminescence, 48 h; Potency, µM (top dose mostly 46.2 µM), for inactives: top-dose activity change, negative = growth inhibition, hits mostly inhibitors; 420,000 compounds, 15% hits; note: potency is the fitted concentration of half-maximal effect; nearly all actives have a fitted effect of over 55% in size
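Chicken DT40 Tdp1-/- cells stably complemented with human TDP1 were seeded at 400 cells/well with DMSO in place of 20 nM camptothecin. After compound pinning, cells grew at least 48 hr at 37 °C; viability read by CellTiter-Glo luminescence.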
HT1080-NT tox: kills 2HG-producing HT-1080-NT fibrosarcoma cells; HT-1080-NT fibrosarcoma viability, CellTiter-Glo ATP luminescence, 48 h; Potency, µM (highest dose often 46.1 µM), for inactives: top-dose activity, negative = less viability, actives largely listed as cytotoxic; 360,000 compounds, 1.6% hits; AID 686970;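 note: NT is the 2HG producing partner of a matched IDH1 knockdown line; potency is the fitted concentration of half-maximal effect; 0% = DMSO-treated cells and -100% = media-only wells without cells; nearly all actives have a fitted effect of over 55% in size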
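Viability of the 2HG-overproducing fibrosarcoma line after 48 hours of compound exposure at 37 degrees C was determined by luminescence with CellTiter-Glo, and concentration-effect curves were then fitted and categorized.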
DT40 TDP1 CPT: DT40-hTDP1 cell growth loss with CPT. AID 686979. Potency, µM (series often up to 46.2 µM), without a hit: top-dose activity change, negative = growth inhibition, actives largely listed as inhibitors. chicken DT40 Tdp1-/-;hTDP1 cells + 20 nM CPT, ATP luminescence, 48 h. 420,000 compounds, 12% hits; note: potency is the fitted concentration of half-maximal effect; nearly all actives have a fitted effect of over 55% in size
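Chicken DT40 Tdp1-/- cells complemented with human TDP1, 400 cells/well, exposed to compounds plus 20 nM camptothecin for at least 48 h at 37 C; viability read as ATP content by CellTiter-Glo luminescence.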
HT1080 IDH1KD tx: HT-1080 IDH1 knockdown cell toxicity (counter line) | HT-1080 IDH1 knockdown viability, ATP luminescence, 48 h | Potency, µM (highest dose often 46.1 µM), inactives show top-dose activity, negative = toxicity, most hits filed as cytotoxic | 360,000 compounds, 2% hits;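 note: potency is the fitted concentration of half-maximal effect; 0% = DMSO wells and -100% = cell-free medium wells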
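After a 2 h attachment period, IDH1KD HT-1080 cells took pin-transferred compound for 48 h at 37 °C; ATP-based luminescence after 10 min room-temperature reagent incubation reported viability.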
IL1B secr inh: inflammasome signaling inhibition, IL-1 beta readout; THP-1 LPS/ATP IL-1B secretion, AlphaLISA, 16 h; active compounds read low; activity change, % at 57.5 µM; 360,000 compounds, 4.7% hits; AID 743279; in the data active = activity change below about -50%; inconclusive = mostly about -30% to -49%
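Secreted IL-1B measured by AlphaLISA bead assay after 16 h compound exposure of THP-1 cells; compounds (final up to 57.5 uM) added 1 h before LPS (250 ng/mL) and ATP (1.25 mM) stimulation; lower signal means less secretion.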
Starred values were filed as active, the others as inactive; u = inconclusive; x = no result shown; ! = not active in a repeat. Unless noted, calls come from the whole dose curve; as a rule, active = well fitted curve in the direction sought with a large enough effect; inconclusive = small, poorly fitted or top-dose-only effect, or another doubt; inactive = no such curve, though single readings can be large; an effect the other way counts as inactive or inconclusive. Unless noted, % is set by controls: 0 for no effect and ±100 for the full control effect.

SMILES	TDP1 cell noCPT	HT1080-NT tox	DT40 TDP1 CPT	HT1080 IDH1KD tx	IL1B secr inh
CCC(CO)Oc1cc(NCc2cccc(OC)c2)c2ncn(C(C)C)c2c1 (stereo not given)	u	7.9%	20.6µM*	0.0%	-4.0
O=c1c2ccccc2nc2n1C(CSCc1ccc(Cl)cc1)CS2 (stereo not given)	16.4µM*	-15.5%	10.3µM*	-18.1%	-12.0
CC(C)COc1ccc(C(=O)Nc2ccc(NC(=O)c3ccco3)c(Cl)c2)cc1	-24.7%	u	u	14.6µM*	-5.9
CC(=O)n1cc([C@@H]2C=C(C(=O)O)O[C@H](OCc3ccc(CO)cc3)C2)c2ccccc21	-3.5%	12.1%	-0.7%	8.2%	13.2
CC1=C(C(=O)NC2CC(C)(C)Cc3c2cnn3-c2cccc(F)c2)OCCO1 (stereo not given)	u	17.0%	u	0.3%	-6.8
CN1CCc2nc3sc(C(=O)NCc4ccccc4)c(N)c3cc2C1	-27.0%	-3.7%	u	u	-8.2
COc1cccc(C(=O)NCC(c2cccs2)N2CCc3ccccc32)c1 (stereo not given)	u	-2.9%	13µM*	-21.1%	u
Cc1ccc(-c2nc(C(=O)NCCCN(C)C)cc3c2[nH]c2ccccc23)cc1	23.1µM*	u	u	u	-17.1
COc1ccccc1-c1c(C)nn2c(-c3ccccc3)cc(C)nc12	20.6µM*	-5.7%	14.6µM*	-16.8%	-70.3*
Cc1ccc(Cn2cc(S(=O)(=O)c3ccc(Cl)cc3)c(=O)c3cc(F)ccc32)cc1	7.31µM*	0.7%	-27.8%	-25.2%	-10.2
CC(C)N(C(=O)[C@H]1C[C@H](CC(=O)NC(C)(C)C)C(=O)N2CCc3c([nH]c4cc(-c5ccco5)ccc34)[C@]12C)C(C)C	u	-21.9%	u	-22.5%	-67.5*
CCn1nnnc1SCC(=O)NC1Cc2ccccc2C1	-9.4%	-0.4%	-0.8%	4.3%	3.2
COc1ccc(-c2cc3nc4ccccc4n3c(N)c2C#N)cc1	-11.5%	-7.5%	-14.2%	-15.1%	0.0
Cc1ccc(N(CN2CCCC2=O)C(=O)c2ccccc2)cc1	13µM*	0.0%	13µM*	-0.7%	30.3
Cc1cc(-c2onc(C)c2C(=O)Nc2ccc(C(F)(F)F)cc2)no1	-1.6%	3.9%	3.5%	7.9%	26.8
COC(=O)c1cccc(NC(=O)CC2C(=O)NCCN2C(=O)Nc2cc(C)cc(C)c2)c1 (stereo not given)	-0.1%	-20.8%	-2.3%	-29.7%	-62.2*
Cc1cc(CNC(=O)C(C)n2cc([N+](=O)[O-])cn2)c2ccccc2n1 (stereo not given)	20.6µM*	-28.3%	u	-10.7%	12.9
CCOC(=O)COc1ccccc1/C=C1\NC(=O)NC1=O	7.9%	4.2%	8.9%	24.6%	-91.1*
COc1cc(CN2C[C@@H](CO)O[C@@H](n3cnc4c(N5CCN(c6ccccc6)CC5)ncnc43)C2)cc(OC)c1OC	14.6µM*	-3.1%	18.4µM*	0.0%	-7.7
C[C@@H](CN1CCC(Cc2ccccc2)CC1)[C@@H](O)c1ccc(O)cc1	7.31µM*!	-1.3%	23.1µM*	-12.5%	-21.0
COc1cccc(NC2c3ccccc3C(=O)N2Cc2ccccc2Cl)c1 (stereo not given)	u	u	u	u	-8.3
O=C(N/N=C/C=C/c1ccccc1)C1CC1c1ccccc1 (stereo not given)	11.6µM*	-28.0%	18.4µM*	u	-11.3
CCCOc1ccc(CNC(=O)CCCN2C(=O)CSc3c2c(C)nn3-c2ccccc2)cc1	u	x	20.6µM*	x	x
CCN(c1ccc(OC)cc1)S(=O)(=O)c1ccc(-c2cc(C)no2)s1	14.6µM*	u	-95.2%	u	11.8
COc1ccccc1/C=C1\S/C(=N/NC(=O)c2cccc(Br)c2)NC1=O	20.6µM*	u	u	u	-13.2
SMILES	TDP1 cell noCPT	HT1080-NT tox	DT40 TDP1 CPT	HT1080 IDH1KD tx	IL1B secr inh
O=S1(=O)c2ccccc2OC(COCc2ccccc2)CN1C1CC1 (stereo not given)	18.4µM*	-6.2%	18.4µM*	-3.7%	18.1
Cc1ccc(S(=O)(=O)N(C)CC(=O)NNC(=O)CCC(=O)c2ccc(F)cc2)cc1	u	12.8%	1.0%	13.7%	18.9
COc1ccc(-c2cc(-c3ccccc3O)[nH]n2)cc1	u	u	-14.2%	u	-5.5
O=C(NC1CC(=O)N(c2ccc(F)cc2)C1)C1CC1 (stereo not given)	u	x	-3.0%	x	x
Cc1ccc(S(=O)(=O)N2CCOc3ccccc32)c(C)c1NS(C)(=O)=O	u	2.3%	u	-1.7%	29.0
O=C(/C=C/c1ccco1)Nc1sc2c(c1C(=O)O)CCC2	-22.5%	-27.1%	-7.4%	u	-10.3
O=C(c1ccccc1)C1CCN(C(=O)C2CCC(=O)N(Cc3ccccc3F)C2)CC1 (stereo not given)	20.6µM*	0.5%	16.4µM*	-1.9%	12.2
CNC(=O)c1sc2nc(-c3ccc(OC)cc3)cn2c1C	u	13.3%	-9.8%	4.9%	-14.5
Cc1ccc(-c2ccccc2)n1-c1ccc(C(=O)O)cc1	-9.7%	1.0%	-20.8%	0.2%	-8.2
COc1ccc(C(=O)NC2CC3CCCC(C2)N3Cc2ccccc2)cc1OC (stereo not given)	-2.2%	-4.2%	-11.8%	-0.4%	5.6
Cc1ccc(S(=O)(=O)N2CCN(Cc3ccccc3Cl)CC2)cc1	18.4µM*	x	u	x	x
O=c1cc(NS(=O)(=O)c2ccccc2)nc(SCc2ccc(Cl)cc2)[nH]1	-115.9%	3.2%	-3.3%	-1.9%	-56.4*
COc1ccc(Cc2c(-c3cccc(Br)c3)nc3c(C)cc(Br)cn23)c(C)c1	u	-12.4%	u	-0.8%	7.8
O=C(/C=C/c1ccc(F)cc1)NCCC1=CCCCC1	16.4µM*	-0.8%	20.6µM*	18.3%	-17.1
COc1ccc(C(=O)NC2CC(=O)N(c3ccc4c(c3)OCCO4)C2)cc1 (stereo not given)	-27.0%	x	0.9%	x	x
Cc1[nH]n(-c2ccccc2)c(=O)c1N=Nc1ccc2c(c1)OCCO2	u	10.9%	u	15.4%	12.2
CCOC(=O)N1CCN(C(=O)C[C@@H]2C[C@@]3(C(=O)OCC)CCC=C3N(Cc3ccco3)C2=O)CC1	-12.5%	24.7%	0.1%	10.9%	3.6
CCN1CSC(=S)N(Cc2ccc(OC)cc2)C1	4.61µM*	1.6%	5.17µM*	-2.3%	24.8
